From PMC7819943, “Rice protein-binding microarrays: a tool to detect cis-acting elements near promoter regions in rice”
Whole data set: some 35,000 sequences, median “fluorescence intensity (a.u.)” near 10,000, cut for the highest 2% near 52,000. The sample as a whole holds a higher share of the highest values than the screen did.

Biological target: T1, OsWOX13 (Oryza sativa, UniProt Q5QMM3 1-267)
T1 sequence: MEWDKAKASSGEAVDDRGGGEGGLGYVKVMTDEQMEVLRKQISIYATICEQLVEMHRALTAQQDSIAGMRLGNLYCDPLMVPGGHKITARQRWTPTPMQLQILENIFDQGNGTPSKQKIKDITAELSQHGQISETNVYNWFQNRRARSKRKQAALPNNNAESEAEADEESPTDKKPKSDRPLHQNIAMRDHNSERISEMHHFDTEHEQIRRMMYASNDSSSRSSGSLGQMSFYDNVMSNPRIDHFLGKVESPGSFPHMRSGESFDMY
Experiment: protein-binding microarray (RPBM); PBS, 2% BSA, 51.3 ng/ul salmon testes DNA, 50 uM zinc acetate, 200 nM TF, 25 C, 1 h; high values mean tight binding
Settings: protein: recombinant; tags: N-terminal polyhistidine and DsRed monomer fusion (pET32a); label: CyDye5-dUTP incorporated in the synthesized complementary strand; 3' TTTTT single-stranded linker to array surface; dsDNA, one strand shown
How it was run: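 Per-feature fluorescence intensity (arbitrary units), read on an Axon 4000B scanner, is the binding signal. Transcription factors carrying an N-terminal polyhistidine tag and DsRed fusion were expressed in E. coli BL21-CodonPlus and purified on Ni–NTA. A custom Agilent array, made double-stranded by primer extension with Cy5-dUTP and blocked with 2% BSA, was incubated with 200 nM protein in PBS, 2% BSA, salmon testes DNA and 50 µM zinc acetate at 25 °C for 1 h and then washed.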

Sequence | binding signal
GAAATTACATATGACAAATCCAGAATTTTGATGGAGTGGTCGGAGTCACCTAGTGCAG | 6770 fluorescence intensity (a.u.)
CAAAGATTTCACTGTTTAATCTAATCTTGTGGATTTTATGCGGAGTCACCTAGTGCAG | 3590 fluorescence intensity (a.u.)
ATTGATTATGCCATGATTGGATCTTGGCACAGTGCTCTGCCGGAGTCACCTAGTGCAG | 60300 fluorescence intensity (a.u.)
TCAAATATGACTAAATTAGTAGTTAAGTAGTATGGGAGAACGGAGTCACCTAGTGCAG | 13400 fluorescence intensity (a.u.)
CATCATCTCTAATTTTAATCAAAATATAAACTTTGCAGTGCGGAGTCACCTAGTGCAG | 9140 fluorescence intensity (a.u.)
TCAATTAATTAATTAATTAACTACACTTTCACACGAGTCTCGGAGTCACCTAGTGCAG | 52700 fluorescence intensity (a.u.)
CCAAGCAAATAATCCGATAGATTGAATCGGTGAGTTACCACGGAGTCACCTAGTGCAG | 9630 fluorescence intensity (a.u.)
CAACGCCTGTAATTGCTCCTCCTGGCATGCAAGCCTTGTCCGGAGTCACCTAGTGCAG | 5050 fluorescence intensity (a.u.)
ACAATTAATTTAATTAAATTGAGGTCAGCCATGCATGCAGCGGAGTCACCTAGTGCAG | 64800 fluorescence intensity (a.u.)
GCTATGATTGTCTTTAGGGTATCTAATAATTGTGGTTTGACGGAGTCACCTAGTGCAG | 21700 fluorescence intensity (a.u.)
TATGCAGTTTTACAATAATTTAATTAAAGTACAGTTTTGTCGGAGTCACCTAGTGCAG | 5420 fluorescence intensity (a.u.)
GGATTATCAATCAAGCAAGCAAACAAACACTAAGGAAACCCGGAGTCACCTAGTGCAG | 15000 fluorescence intensity (a.u.)
AAGTGATTGAAATTTAATTCATGATCCTAAACCATACAACCGGAGTCACCTAGTGCAG | 53200 fluorescence intensity (a.u.)
CATAACTAATTAGTAACACAAAGAATATTGATTAGATGATCGGAGTCACCTAGTGCAG | 43100 fluorescence intensity (a.u.)
TTTAATTAATTGTAGGACAAGATAGCAAACGTGTGGCTACCGGAGTCACCTAGTGCAG | 59900 fluorescence intensity (a.u.)
GCGTAATAGTAATAATTGATTAATGGTGACACGAGAAGGACGGAGTCACCTAGTGCAG | 46600 fluorescence intensity (a.u.)
GCCTTAATTGATTAACCGTGTAACATCTTCCTCACGCACCCGGAGTCACCTAGTGCAG | 65500 fluorescence intensity (a.u.)
TTTGATTTGATTTGATTTGATTGAATTAATTTGAGTCCGACGGAGTCACCTAGTGCAG | 65400 fluorescence intensity (a.u.)
TCATATAATTGGATTTATAATTAATCACCAATACCAAACTCGGAGTCACCTAGTGCAG | 35300 fluorescence intensity (a.u.)
TTACTCGTCAATCCACCGATTACAGCTATCTCAAACGGAGCGGAGTCACCTAGTGCAG | 8630 fluorescence intensity (a.u.)
TGATTGTACGTATTCTGATTGATTGCTTATCGATATCTCACGGAGTCACCTAGTGCAG | 26100 fluorescence intensity (a.u.)
TAAAATTGCATGTGATCATTTTGTAAGCTAAACTTTTATTCGGAGTCACCTAGTGCAG | 11600 fluorescence intensity (a.u.)

Sequence | binding signal
ATTAAATCAATAATTAAATATATTTTCATAATAAATTTGTCGGAGTCACCTAGTGCAG | 23400 fluorescence intensity (a.u.)
TGCCAACTTATCCATCAATTGAGATTAATGATTTGGTCTTCGGAGTCACCTAGTGCAG | 13900 fluorescence intensity (a.u.)
TTCCGGTGATTAGTCAACTGCCACGACCAGATTAATCTACCGGAGTCACCTAGTGCAG | 20300 fluorescence intensity (a.u.)
TGAAATGGTTAAATGATTTGGGTTGAAATATTATGAAAATCGGAGTCACCTAGTGCAG | 3220 fluorescence intensity (a.u.)
AGTTAATTAATTAGTCCATCCAAGGAAGGAGTATATGATTCGGAGTCACCTAGTGCAG | 55800 fluorescence intensity (a.u.)
TGTTTGCGATTGATTTGTACTACACAGTGGGTGCTTCTCCCGGAGTCACCTAGTGCAG | 35300 fluorescence intensity (a.u.)
TAAATAAATGATTGGGCTTGTTAATGGGCTTCCTCTTCCTCGGAGTCACCTAGTGCAG | 41900 fluorescence intensity (a.u.)
TGTGACATTTCCAATCACTAATTGATCAATTGCACAACAACGGAGTCACCTAGTGCAG | 38100 fluorescence intensity (a.u.)
ATCAATCACTACTGCATATTACTATAATCTCCTCTATACTCGGAGTCACCTAGTGCAG | 5200 fluorescence intensity (a.u.)
TCATGATTAAGATGGGCTCACTATGTAATTTTATTTATAACGGAGTCACCTAGTGCAG | 8240 fluorescence intensity (a.u.)
GTTAACGACCAAAATTGGTAGCATCGACACCTCCCTGGGCCGGAGTCACCTAGTGCAG | 4240 fluorescence intensity (a.u.)
GTGAATTTGATAGGGCGATAAGGATAATAAACAAGAACATCGGAGTCACCTAGTGCAG | 3540 fluorescence intensity (a.u.)
TTAAATTTAATTAAATTTAAAGCAGTTTGATTTTGACCAACGGAGTCACCTAGTGCAG | 56000 fluorescence intensity (a.u.)
TAATAATTAGTGATTAATTATCCTGACCATTGATTCAACACGGAGTCACCTAGTGCAG | 48300 fluorescence intensity (a.u.)
TTGATTAATTTGACGTCGATGCTACTAATAGTTAACCTTCCGGAGTCACCTAGTGCAG | 54200 fluorescence intensity (a.u.)
AATCAAATCATCTCATCAAAGTCCAATCCCGCTAGCTCCACGGAGTCACCTAGTGCAG | 9000 fluorescence intensity (a.u.)
CAATGACTGATTACTGTGTTGATAGAATTTCATATACATTCGGAGTCACCTAGTGCAG | 34300 fluorescence intensity (a.u.)
GATCAATAATTGAATATATTTTAATAATAAATTTGTCTTGCGGAGTCACCTAGTGCAG | 55500 fluorescence intensity (a.u.)
AAATATTATAATTGATTGTCGATGAAACATCGGGTTGTACCGGAGTCACCTAGTGCAG | 46200 fluorescence intensity (a.u.)
ATACTTGATTTAAAATGAAAACATAGACAAATGTATGGTACGGAGTCACCTAGTGCAG | 23800 fluorescence intensity (a.u.)
TTATGTAATTATAATTTATTTTATTGTGACTTGATTTATCCGGAGTCACCTAGTGCAG | 34000 fluorescence intensity (a.u.)
